From the supplement of paper PMC10338343 come the findings set out here.

± gives the standard deviation.
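Note: 1 nM active piRISC with 0.1 nM target library at 33 °C single turnover.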

This test deals with MILI (PIWIL2) piRISC loaded with L1MC piRNA (26 nt). Nature of the test: pre-steady-state target cleavage rate (min^-1); guide: L1MC piRNA 5'p-UAACUAAAUACUAUGCAAGCUGUAGG; MIWI and MILI are mouse PIWI proteins and EfPiwi is from a freshwater sponge; tags in brackets are library labels; higher = faster piRNA-guided slicing of the target. Particulars: auxiliary factor: 500 nM mouse GTSF1. A digest of the protocol: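 A burst-and-steady-state fit was used to obtain the pre-steady-state cleavage rate. The input data were sequencing reads of uncleaved targets, normalised to depth and to weakly complementary targets, from a […] transcribed, DNA-blocked target RNA library mixed with 1 nM active affinity-purified piRISC holding one synthetic guide, with or without 500 nM GTSF1 partner protein, in HEPES–potassium acetate buffer at 33 °C for 0–8 or 0–960 min. Three trials were pooled and k3 was capped at 0.0001 min^-1.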
As to UCCUGGAACAGCUUGCUUUGUAUUUAGUUA, the “pre-steady-state target cleavage rate” value was 0.182 ± 0.019. Then UCCUCCAACAGCUUGCAUAGUAUUUAGAUA, with 0.192 ± 0.034; and UCCUGGAUGUGCUUGCAUACUAUUUAGUUA, with 0.0281 ± 0.0064; and UCCUCCUACACCUUGGAUAGUAUUUAGUUA, with 0.182 ± 0.026. In the case of UCCUCCAUGAGCUUGCAUAGUAUUUAGUUA, the “pre-steady-state target cleavage rate” value was 0.279 ± 0.016. The figure for UCCUGCUAGCAGCUUGCAUAGUAUUUAGUUA is 0.259 ± 0.014. For UCCUCCUACAGCUUGCUUAGUUUUUAGUUA, the “pre-steady-state target cleavage rate” value was 0.0513 ± 0.01. The figure for UCCUCCUACACGCUUGCAUAGUAUUUAGUUA is 0.207 ± 0.013; for UCCUGGUACAGCUUGCAUAGUACUUUAGUUA it is 0.147 ± 0.024; for UCCUGGAACAGCUUGCAAUGUAUUUAGUUA it is 0.0726 ± 0.0083. Take UCCUGGAACAGCUUGGAUAGUAUAUAGUUA: the “pre-steady-state target cleavage rate” value was determined as 0.215 ± 0.027. Then UCCUGGAUCAGGUAGCAUAGUAUUUAGUUA, with 0.118 ± 0.013; and UCCUGGAUGUCCUGCAUAGUAUUUAGUUA, with 0.094 ± 0.013. The figure for UCCUGGAACAGCUUGCAAAGUAUUUAGUAA is 0.158 ± 0.022. For the sequence UCCUGGUACAGCUUGCAUAGUAUUUUGUUA, the “pre-steady-state target cleavage rate” value amounted to 0.118 ± 0.024. The figure for UCCUGGAUCAGCUUGCAUAGUAUUUCGUUA is 0.147 ± 0.034; for UCCUGGAUGUCGAUGCAUAGUAUUUAAGUUA it is 0.145 ± 0.019. Turning to UCCUGGAACAGCUUGACAUAGUAUUUAGUUA, the “pre-steady-state target cleavage rate” value came out at 0.213 ± 0.016. The figure for UCCUGCUACAGCUUGGAUAGUUUUUAGUUA is 0.0668 ± 0.012. The figure for UCCUGCUACUGCUUGCAUAGUAUUUAGUUA is 0.234 ± 0.025. Then UCCUGGAUCAGCUUGCAAACUAUUUAGUUA, with 0.0267 ± 0.0067; and UCCUGGAACAGCAAGCAUAGUAUUUAGUUA, with 0.275 ± 0.018; and UCCUGGAACUAGCUUGCAUAGUAUUUAGUUA, with 0.132 ± 0.021. With UCCUGGAUGAGCUGCAUAGUAUUUAGUUA, the “pre-steady-state target cleavage rate” value worked out at 0.101 ± 0.013.
